# Results: PubChem BioAssay AID2551 (National Center for Advancing Translational Sciences (NCATS), 2010)
# About 17,000 (5.5%) of roughly 310,000 compounds were called active. Another 11% or so got no clear call; they are omitted. The entries come from a sample that favours actives as a whole. A number with no mark means an inactive call. Calls come from the whole dose curve; as a rule, active = well fitted inhibition curve with a large enough effect; inconclusive = small, poorly fitted or top-dose-only effect, or effect the other way; inactive = no such curve, though single readings can be large or run the other way.
# Molecular target: Nuclear receptor ROR-gamma (Mus musculus) (UniProt P51450)
# Sequence (P51450 whole entry, looked up): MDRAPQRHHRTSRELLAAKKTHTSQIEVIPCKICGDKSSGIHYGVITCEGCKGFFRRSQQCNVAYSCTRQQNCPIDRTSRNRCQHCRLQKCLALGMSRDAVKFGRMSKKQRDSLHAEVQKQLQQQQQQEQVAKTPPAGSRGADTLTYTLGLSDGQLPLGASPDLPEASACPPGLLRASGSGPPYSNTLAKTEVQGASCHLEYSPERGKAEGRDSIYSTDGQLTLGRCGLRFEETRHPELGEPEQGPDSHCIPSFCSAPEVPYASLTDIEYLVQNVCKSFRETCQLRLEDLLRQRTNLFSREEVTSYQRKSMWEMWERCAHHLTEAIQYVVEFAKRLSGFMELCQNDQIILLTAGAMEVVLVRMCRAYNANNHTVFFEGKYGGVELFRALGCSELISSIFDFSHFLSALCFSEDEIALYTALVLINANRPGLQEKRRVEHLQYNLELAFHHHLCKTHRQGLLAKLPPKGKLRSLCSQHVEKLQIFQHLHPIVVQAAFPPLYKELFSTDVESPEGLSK
# Assay: qHTS for inhibitors of ROR gamma transcriptional activity; note: nearly all actives have a fitted effect of over 60% in size
# Conditions: Drosophila S2 Gal4-RORgamma UAS-luciferase reporter, 20 h; series mostly up to 53.6 µM; activity change, negative = inhibition: at the top concentration
# Summary of the method: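 Stable Schneider cell line, Gal4 DNA-binding domain fused to ROR gamma, UAS-luciferase. Cmpd 1 hr RT → CuSO4 700 uM final → 20 hr RT → luciferase reagent 10 min → luminescence.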
# % is set by controls: 0 for no effect and ±100 for the full control effect; potency is the fitted concentration of half-maximal effect.
Compound,"activity change, negative = inhibition",Potency
CCCOC(=O)Nc1sc2c(c1C(=O)OCC)CCC2,7.44%,
COc1cccc(NC(=O)C2C(c3ccccc3)C2(Cl)Cl)c1 (stereo not drawn),27.3%,
CCCOc1ccc(CNC(=O)C2CCN(c3nn4c(=O)cc(C)nc4s3)CC2)cc1,-8.37%,
CC(C)(C)n1nnnc1C(c1ccccc1F)N1CCN(C(=O)c2ccco2)CC1 (stereo not drawn),0.521%,
COc1ccc2[nH]c(=O)c(CN(Cc3cccnc3)S(=O)(=O)c3ccccc3F)cc2c1,21.1%,
COc1ccc(/C=C2\NC(=O)[C@@H]3Cc4ccccc4CN3C2=O)cc1,17.6%,
Cc1ccccc1OCC(=O)NNC(=O)c1cc(S(=O)(=O)N(C)C)ccc1N1CCCC1,24.7%,
Cc1ccc(NC2CCCN(C(=O)CCc3cn[nH]c3)C2)cc1C (stereo not drawn),14.3%,
O=C(Nn1cnc2ccccc2c1=O)c1ccccc1,12.3%,
Cc1cccc(OC(C)C(=O)N2CCc3ccccc3C2)c1 (stereo not drawn),-19.3%,
CCOc1cc(/C=C(/C#N)c2ccc(Cl)cc2)cc(Cl)c1OCC(=O)O,,0.891 µM (active)
COc1ccc(NS(=O)(=O)c2ccc3oc(SCC(N)=O)nc3c2)cc1,43.4%,
CCN1CCN(c2sc(S(C)(=O)=O)nc2S(=O)(=O)c2ccc(Cl)cc2)CC1,-11.5%,
COc1ccc(C(=O)O)cc1S(=O)(=O)NCc1cccnc1,33.5%,
COc1cc(/C=C2/C(=O)ON=C2C)ccc1OCc1ccccc1F,,10 µM (active)
COc1ccccc1-n1c(-c2cc(-c3ccco3)[nH]n2)n[nH]c1=S,-40.9%,
O=C(Cc1cccs1)Nc1nnc(C2CC2)s1,17.9%,
COc1ccc(NC(=O)C2CCN(S(=O)(=O)c3ccc4[nH]c(=O)oc4c3)CC2)c(OC)c1,-10.7%,
O=C(/C=C/c1ccco1)NC(=S)Nc1ccccc1Br,,11.2 µM (active)
Cc1ccc(S(=O)(=O)N(Cc2ccccc2)c2ccccn2)cc1[N+](=O)[O-],34.1%,
Cc1cc(SCc2c(F)cccc2Cl)nc(=O)[nH]1,2.04%,
O=C(OCC(=O)N1CCN(C(=O)c2ccco2)CC1)c1cccc(O)c1,20.5%,
CCCCNC(=S)N/N=C1\CCCCc2ccccc21,,2 µM (active)
COc1ccc(N(CC(=O)N2CCCCCC2)S(=O)(=O)c2ccccc2)cc1,2.49%,
COc1cc(/C=C/C2=CC(C)(C)NC(=S)N2)cc(OC)c1OC,,3.55 µM (active)
COc1ccc(CCNC(=O)C(=O)NCC2OCCN2S(=O)(=O)c2ccc(F)cc2)cc1OC (stereo not drawn),23.6%,

Compound,"activity change, negative = inhibition",Potency
CN(CC(=O)Nc1ccc(Cl)cc1)C(=O)CNC(=O)c1ccc2ccccc2c1,30.7%,
COc1cc(/C=C2\SC(=O)NC2=O)ccc1OCc1ccc(Cl)nc1,40.1%,
O=Cc1c(NCCCN2CCCC2=O)c2ccccc2[nH]c1=O,-8.89%,
CCN(CC)c1ccc(/C=N/Nc2nc(C)cc(=O)[nH]2)cc1,-32.5%,
COc1cccc(N(CC(=O)NC2CCCC2)C(=O)CCCC(=O)Nc2ccccn2)c1,5.39%,
CSc1nnc2ccc(-c3ccc(C)cc3)nn12,-38.3%,
O=C(C1CCCN(S(=O)(=O)c2ccccc2)C1)N1CCN(c2ccc(F)cc2)CC1 (stereo not drawn),16.8%,
CN(Cc1ccccc1)C(=O)CSc1nc2ccccc2[nH]1,-0.354%,
O=C(O)C1CC=CCC1C(=O)Nc1ccccc1C(=O)N1CCN(c2ccccc2)CC1 (stereo not drawn),3.34%,
O=C(C[C@H]1C(=O)N(c2ccc(F)c(F)c2)C[C@@H]1Cc1ccccc1)Nc1ccccc1,44.7%,
O=C(NC1CCC(O)CC1)c1ccccc1OCc1ccc(F)cc1 (stereo not drawn),4.09%,
FC(F)(F)c1nnc2c3ccccc3c(Cl)nn12,-22.3%,
CCOC(=O)c1c(NC(=O)CCl)sc(C(=O)N(CC)CC)c1C,,20 µM (active)
Cc1ccc(S(=O)(=O)NCCC(=O)Nc2ccc(C)c(Cl)c2)cc1C,18.6%,
O=c1ccc(-c2ccc(S(=O)(=O)Nc3ccccc3)o2)n[nH]1,-24.5%,
CC(=O)NC(=O)c1ccccc1O,-0.919%,
CC1=C/C(=N\OS(=O)(=O)c2ccccc2)C=CC1=O,,1.58 µM (active)
Cc1cccc(NC(=O)CSCC(=O)Nc2nnc(C3CC3)s2)c1,-38.7%,
Cc1cccc(CS(=O)(=O)c2ncc(Cl)c(C(=O)Nc3ccc(F)cc3)n2)c1,,6.31 µM (active)
NC(N)=N/N=C/c1ccc(Cl)c([N+](=O)[O-])c1,2.73%,
O=C(CN1CCN(c2ccc(Cl)cc2)CC1)c1ccccc1,0.492%,
O=C(COC(=O)Cc1ccc(F)cc1)Nc1cc(S(=O)(=O)N2CCOCC2)ccc1N1CCCC1,33.6%,
O=C(Nc1ccccc1Cl)Nn1cnnc1,-16.9%,
C/C(=N/Nc1nc(-c2ccccc2)c(CC(=O)O)s1)c1ccccc1,,11.2 µM (active)
COc1ccc(NC(=O)c2cc(-c3cc(OC)c(OC)c(OC)c3)nc3ccccc23)c(OC)c1,32.5%,
CN(Cc1ccccc1)C(=O)CCc1ccccc1,25.2%,

Compound,"activity change, negative = inhibition",Potency
CCOC(=O)/C(=N\Nc1ccccc1[N+](=O)[O-])c1csc(Nc2ccccc2)n1,,11.2 µM (active)
O=C(Nc1nn(Cc2ccccc2F)cc1Br)c1cccs1,40.4%,
CCCCCc1ccc(-c2cn(Cc3ccc4ccccc4c3)nn2)cc1,-1.78%,
c1ccc2cc3c(NCCN4CCOCC4)ccnc3cc2c1,,11.2 µM (active)
O=C(Nc1ccncc1)c1ccc([N+](=O)[O-])cc1Cl,-3.39%,
Cc1ccc(NC(=O)c2cc3ccccc3o2)cc1,-8.5%,
O=C(c1ccco1)N1CCN(Cc2cccc(C(F)(F)F)c2)CC1,36.5%,
CC1=NN(C(=O)c2ccccc2Br)C(O)(c2cccnc2)C1 (stereo not drawn),,5.62 µM (active)
CCCc1nnc(NC(=O)CCC(=O)N2CCN(S(=O)(=O)c3ccc(OC)cc3)CC2)s1,12.7%,
Cc1cc(C(=O)NCCc2ccc(Cl)cc2)c(C)o1,13.5%,
Cc1ccc(Nc2nc(N3CCOCC3)nc(N3CCOCC3)n2)cc1Cl,3.19%,
CC(C)(C)c1ccc(CN2C(=O)c3ccccc3S2(=O)=O)cc1,22.5%,
COc1cc(/C=N/O)cc(Br)c1OS(=O)(=O)c1ccc(C)cc1,,14.1 µM (active)
CCc1ccc(NC2Nc3cc(C)nn3S2)cc1 (stereo not drawn),,1.58 µM (active)
O=C1CCNCCN1[C@H](CO)Cc1ccccc1,-13.7%,
COCCCn1c(Cc2csc(Nc3cccc(Cl)c3)n2)nnc1SCC(=O)OC1CCCCC1,,11.2 µM (active)
Cc1ccc(OCC(=O)NC(C)c2ccccc2)c([N+](=O)[O-])n1 (stereo not drawn),-4.48%,
O=C(O)Cc1ccc(NC(=O)c2cccs2)cc1,-37%,
N#Cc1ccc(C(=O)Nc2cccc3cccnc23)c(F)c1,-2.31%,
O=C(NCCCn1ccnc1)Nc1ccc(Cl)cc1Cl,1.19%,
O=C(COc1ccc(Cl)cc1)Nc1ccccc1CO,42.9%,
Cc1ccccc1NC(=O)CCNS(=O)(=O)c1ccc2[nH]c(=O)oc2c1,-15.3%,
O=C(Nc1cccc(NC(=O)c2cccc(F)c2)c1)c1ccccc1,5.17%,
Cc1cc(C(=O)N/N=C/c2ccc(N3CCOCC3)cc2)c(C)o1,1.46%,
Cc1cccc([C@@H]2[C@@H]3C(=O)N(C)C(=O)[C@@H]3[C@@H]3C(=O)Nc4ccccc4C(=O)N23)c1,-3.16%,
COc1ccc(-c2cc(=O)c3c(O)cc(O[C@@H]4O[C@H](CO[C@@H]5O[C@@H](C)[C@H](O)[C@@H](O)[C@H]5O)[C@@H](O)[C@H](O)[C@H]4O)cc3o2)cc1O,1.9%,

Compound,"activity change, negative = inhibition",Potency
COc1cccc(NC(=S)NC(=O)c2c(Cl)c(C)nn2C)c1,,3.55 µM (active)
CCn1c2ccccc2c2cc(NC(=S)N3CCOCC3)ccc21,,3.16 µM (active)
Cc1noc(NS(=O)(=O)c2ccc(N/C=C/C(=O)c3ccccc3)cc2)c1C,0%,
O=C(Nc1ccccc1N1CCN(C(=O)c2ccccc2)CC1)c1ccco1,18%,
c1ccc(-n2nnnc2-c2cccnc2)cc1,3.95%,
Cc1c2cnn(CC(=O)NCCCN3CC(C)CC(C)C3)c(=O)c2c(C)n1Cc1ccc(Cl)cc1 (stereo not drawn),-33.5%,
CCOC(=O)C1CCCN(CCSc2ccc(C)cc2)C1 (stereo not drawn),-23%,
O=C(CCCN1C(=O)/C(=C/c2ccccc2)SC1=S)Nc1ccc(O)cc1,,3.98 µM (active)
CC(C)(C)c1cc(C(=O)N/N=C/c2ccc([N+](=O)[O-])s2)n[nH]1,-30.6%,
Cc1cc2occ(CC(=O)NNC(=O)c3ccccc3F)c2cc1C,18.8%,
Cc1cccc(C(=O)Nc2ccc(C(=O)N/N=C/c3cccc(C)n3)cc2)c1,1.91%,
COc1ccccc1C(=O)OCC(=O)NCCNC(=O)COC(=O)c1ccccc1OC,1.35%,
O=C1/C(=C/c2ccc3c(c2)OCO3)Oc2cc(OCC(=O)N3CC(O)C[C@H]3C(=O)O)ccc21 (stereo partly drawn),-19.9%,
CCOc1ccc(CNC(=O)C2CCCN(c3nnc(C)c4c(C)n(-c5ccccc5)nc34)C2)cc1 (stereo not drawn),-25.4%,
O=C(/C=C/Sc1ncn[nH]1)c1ccc(Cl)cc1,,4.47 µM (active)
CC1CCCCN1C(=S)NCc1ccccc1 (stereo not drawn),-121%,
COc1cccc(N(C(=O)CNC(=O)c2ccco2)C(C(=O)NC2CCCCC2)c2cccnc2)c1 (stereo not drawn),1.27%,
Cc1ccc(C2C3=C(Nc4[nH]n(-c5ccccc5)c(=O)c42)c2ccccc2C3=O)cc1 (stereo not drawn),-1.07%,
COc1ccccc1OCc1nnc(SCC(N)=O)n1-c1ccccc1,7.44%,
Cc1[nH]c(C)c(S(=O)(=O)N2CCN(c3cccc(C(F)(F)F)c3)CC2)c1C(=O)N1CCCC1,-17.9%,
CCOC(=O)c1c(NC(=O)c2ccc(Br)o2)sc2c1CCCC2,-18.3%,
COc1ccc(NC(=O)COc2ccc(C(=O)c3ccc(F)cc3)cc2)cc1S(N)(=O)=O,1.06%,
CC/C(O)=C1\C(=O)CC(C)(C)CC1=NCCc1nc2ccccc2[nH]1,0.887%,
Cc1ccc(Cn2c(C)c3cnn(CC(=O)NCc4ccccn4)c(=O)c3c2C)cc1,-19.1%,
C(=N\Nc1ccc2ccccc2n1)/c1ccc2c(c1)OCO2,,8.91 µM (active)
